About 2,000 (36%) of roughly 5,500 compounds were called active. Another 18% or so got no clear call; they are omitted. Rule as the data show it: active = normalized growth mostly below about 0.91 (no sharp cut-off); inconclusive = no clear call, values can overlap the other calls; inactive = mostly above about 0.92. Some of the results follow.
Assay: chemical genetic growth profiling, strain panel (AID 1159580);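 also: tested at 20 µM; growth read once vehicle control cultures reached saturation at 30 °C; 1 = growth at the plate median or of vehicle wells; lower values mean less growth of the strain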
Settings: S. cerevisiae deletion strains, growth OD

Measured: normalized growth

CC(=O)NBr
inactive: locus YAL013W, strain DEP1, hits give low values 1.02 | locus YAL040C, strain CLN3, hits give low values 0.995 | locus YDR363W, strain ESC2, hits give low values 1.01 | locus YER002W, strain NOP16, hits give low values 1.01 | locus YGR078C, strain PAC10, hits give low values 1.01 | locus YMR263W, strain SAP30, hits give low values 1 | locus YNL128W, strain TEP1, hits give low values 1.01 | locus YNL175C, strain NOP13, hits give low values 1.01 | locus YNL197C, strain WHI3, hits give low values 0.997 | locus YNL224C, strain SQS1, hits give low values 1.01 | locus YOR083W, strain WHI5 (second series), hits give low values 1.01 | locus YPL055C, strain LGE1, hits give low values 0.999
